Test results as given in PubChem BioAssay (NCATS).
Results filed as inconclusive are left out. Values without a mark were called inactive. Active and inactive are the calls of the source. The call rests on the fitted dose curve; in most records, active means well fitted inhibition curve with a large enough effect; inconclusive means small, poorly fitted or top-dose-only effect; inactive means flat fitted curve, though single readings scatter.

Experiment: qHTS profiling for inhibitors of Plasmodium falciparum proliferation (AID 504749); further: nearly all actives have a fitted effect of over 60% in size;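 on activity, negative = inhibition: 0% = DMSO vehicle and full inhibition = artemisinin control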
Details: P. falciparum in erythrocytes, SYBR Green DNA, 72 h; for activity, negative = inhibition: at 28.7 µM (top of the series)
Summary of the method: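 Parasite proliferation within erythrocytes, 72 h exposure. Endpoint: SYBR Green I fluorescence after overnight lysis at room temperature. Controls: 0.29 uM artemisinin, DMSO.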
Potency means the concentration at half of the fitted maximal effect.

Q: Which results are given for `N=C(N)c1ccc(/C=C/c2ccc(C(=N)N)cc2O)cc1`?
A: Potency (parasite line A): 8.91 µM (active); Potency (parasite line B): 10 µM (active)

Q: With `O=C(O)CCCC/C=C(\c1ccccc1)c1cccnc1` as the compound, how does the activity, negative = inhibition (parasite line A) read?
A: The activity, negative = inhibition was 3.33%.

Q: And the activity, negative = inhibition (parasite line B)?
A: The activity, negative = inhibition was 8.41%.

Q: What does the source list for `CC1(O)CCC(C(C)(C)O)CC1` (stereo not given)?
A: activity, negative = inhibition (parasite line A): -2.29%; activity, negative = inhibition (parasite line B): 4.1%

Q: Which activity, negative = inhibition (parasite line A) does the source give for `CC(C)=CCC/C(C)=C/CC/C(C)=C/CC/C=C(\C)CC/C=C(\C)CCC=C(C)C` here?
A: Its activity, negative = inhibition is 0.919%.

Q: What about the activity, negative = inhibition (parasite line B) of the same compound?
A: Its activity, negative = inhibition is 12.5%.

Q: For `Cc1ccc(S(=O)(=O)O)cc1C`, which activity, negative = inhibition (parasite line A) is on record?
A: Its activity, negative = inhibition is 8.18%.

Q: What about the activity, negative = inhibition (parasite line B) of the same compound?
A: The activity, negative = inhibition was 4.98%.

Q: What does the source list for `CCN(CC)CCC(=O)N1c2ccccc2Sc2ccc(C(F)(F)F)cc21`?
A: activity, negative = inhibition (parasite line A): -4.68%; activity, negative = inhibition (parasite line B): -16.3%

Q: Which results are given for `Cc1cccc(Nc2ncccc2C(=O)O)c1C`?
A: activity, negative = inhibition (parasite line A): 2.92%; activity, negative = inhibition (parasite line B): 1.25%

Q: With `C[C@H](O)CN(C)C` as the compound, how does the activity, negative = inhibition (parasite line A) read?
A: Its activity, negative = inhibition is 9.28%.

Q: And the activity, negative = inhibition (parasite line B)?
A: Its activity, negative = inhibition is 3.53%.

Q: Which activity, negative = inhibition (parasite line A) does the source give for `CCN(CC)C(=O)c1cccnc1` here?
A: Its activity, negative = inhibition is 10.9%.

Q: And the activity, negative = inhibition (parasite line B)?
A: The activity, negative = inhibition was 11.6%.

Q: Which activity, negative = inhibition (parasite line A) does the source give for `CC12CCC(C1)C(C)(C)C2=O` (stereo not given) here?
A: Its activity, negative = inhibition is 8.34%.

Q: And the activity, negative = inhibition (parasite line B)?
A: Its activity, negative = inhibition is 10.9%.

Q: For `CC1CCC(NC(=O)N(CCCl)N=O)CC1` (stereo not given), which activity, negative = inhibition (parasite line A) is on record?
A: Its activity, negative = inhibition is 9.36%.

Q: And the activity, negative = inhibition (parasite line B)?
A: The activity, negative = inhibition was 3.89%.

Q: Which activity, negative = inhibition (parasite line A) does the source give for `CNC(=O)C[C@@H](N)C(=O)N[C@@H](C(=O)N[C@@H]1C(=O)N2[C@@H]1SC(C)(C)[C@@H]2C(=O)O)c1ccc(O)cc1` here?
A: The activity, negative = inhibition was 11.3%.

Q: What about the activity, negative = inhibition (parasite line B) of the same compound?
A: Its activity, negative = inhibition is 15.8%.

Q: Which results are given for `N=C(N)n1cccn1`?
A: activity, negative = inhibition (parasite line A): -11.6%; activity, negative = inhibition (parasite line B): 1.65%

Q: What does the source list for `O=C(O)CCC/C=C\C[C@@H]1[C@@H](/C=C/[C@@H](O)COc2cccc(Cl)c2)[C@H](O)C[C@@H]1O`?
A: activity, negative = inhibition (parasite line A): 11.9%; activity, negative = inhibition (parasite line B): -6.6%

Q: What does the source list for `CC(C)(C)c1ccc2c(S(=O)(=O)O)c(C(C)(C)C)ccc2c1`?
A: activity, negative = inhibition (parasite line A): 16.3%; activity, negative = inhibition (parasite line B): 12.2%

Q: Which results are given for `Cn1cc(NC(=O)c2cc(NC(=O)c3cc(NC=O)cn3C)cn2C)cc1C(=O)NCCC(=N)N`?
A: Potency (parasite line A): 8.91 µM (active); Potency (parasite line B): 11.2 µM (active)

Q: For `O=P(O)(O)OC[C@H]1O[C@](O)(COP(=O)(O)O)[C@@H](O)[C@@H]1O`, which activity, negative = inhibition (parasite line A) is on record?
A: Its activity, negative = inhibition is 8.54%.

Q: What about the activity, negative = inhibition (parasite line B) of the same compound?
A: Its activity, negative = inhibition is 12.4%.

Q: Which activity, negative = inhibition (parasite line A) does the source give for `N#Cc1ccc2c(c1)N(CCCN1CCC(O)CC1)c1ccccc1S2` here?
A: Its activity, negative = inhibition is -11.2%.

Q: What about the activity, negative = inhibition (parasite line B) of the same compound?
A: The activity, negative = inhibition was -26.8%.

Q: What does the source list for `CCCCCCCCCCCCCCCCCCCCCC(=O)Nc1ccn([C@@H]2O[C@H](CO)[C@@H](O)[C@@H]2O)c(=O)n1`?
A: activity, negative = inhibition (parasite line A): 4.02%; activity, negative = inhibition (parasite line B): 6.88%

Q: With `O=C(O)C1=C(CSc2nnnn2CS(=O)(=O)O)CS[C@@H]2[C@H](NC(=O)[C@H](O)c3ccccc3)C(=O)N12` as the compound, how does the activity, negative = inhibition (parasite line A) read?
A: The activity, negative = inhibition was -7.54%.

Q: What about the activity, negative = inhibition (parasite line B) of the same compound?
A: The activity, negative = inhibition was 1.69%.

Q: What does the source list for `CC(C)CCC[C@@H](C)[C@H]1CC[C@H]2[C@@H]3CC=C4C[C@@H](O)CC[C@]4(C)[C@H]3CC[C@]12C`?
A: activity, negative = inhibition (parasite line A): 4.96%; activity, negative = inhibition (parasite line B): -1.65%

Q: For `COc1ccc(C(=O)CCC(=O)O)c2ccccc12`, which activity, negative = inhibition (parasite line A) is on record?
A: The activity, negative = inhibition was 16.4%.

Q: What about the activity, negative = inhibition (parasite line B) of the same compound?
A: The activity, negative = inhibition was 8.35%.

Q: For `Cc1ncc(C[n+]2csc(CCOP(=O)(O)O)c2C)c(N)n1`, which activity, negative = inhibition (parasite line A) is on record?
A: Its activity, negative = inhibition is -5.57%.

Q: What about the activity, negative = inhibition (parasite line B) of the same compound?
A: The activity, negative = inhibition was 6.98%.

Q: What does the source list for `CC(CCc1ccc(O)cc1)NCC(O)c1ccc(O)cc1` (stereo not given)?
A: activity, negative = inhibition (parasite line A): 1.25%; activity, negative = inhibition (parasite line B): 15.8%

Q: With `CCC(Cc1c(I)cc(I)c(O)c1I)C(=O)O` (stereo not given) as the compound, how does the activity, negative = inhibition (parasite line A) read?
A: The activity, negative = inhibition was 0.0242%.

Q: What about the activity, negative = inhibition (parasite line B) of the same compound?
A: Its activity, negative = inhibition is -1.87%.
